{
  "source": "PubChem BioAssay AID743398",
  "about": "(Broad Institute, 2014)",
  "note": "Out of some 300,000 compounds screened, about 3,600 (1.2%) were called active. The full list was thinned out, with actives kept by preference. A number with no mark means an inactive call. Rule as the data show it: active = activation above about 30% (passing the limit was not always enough); inconclusive = no clear call, values can overlap the other calls.",
  "data": [
    {"assay": "activation of beta-catenin signaling reporter – cell-based, plate reader, single point, primary screen (AID 743398);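 also: 0% = neutral control wells and 100% = positive control wells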", "details": "Wnt/beta-catenin reporter cell assay, activator, at 9.35 µM, stronger effect = higher value", "values": [
      {"smiles": "O=C(NCC(=O)N(CC1CCCO1)C(C(=O)NC1CCCCC1)c1ccccc1)c1ccco1", "note": "(stereo not drawn)", "activation": "-4.62%"},
      {"smiles": "Cc1ccc(F)c(S(=O)(=O)NC(=O)C2(C)CCN2C(=O)c2ccco2)c1", "note": "(stereo not drawn)", "activation": "-0.487%"},
      {"smiles": "Cc1cc(C)nc(Nc2cc([N+](=O)[O-])ccc2C)n1", "activation": "-0.166%"},
      {"smiles": "COC(=O)c1sccc1NC(=S)Nc1ccc(C)cc1", "activation": "12.9%"},
      {"smiles": "Oc1cccc2cc(-c3ccncc3)cnc12", "activation": "4.6%"},
      {"smiles": "COc1ccc2oc(-c3cccc(NC(=O)CSc4ccc(Cl)cc4)c3)nc2c1", "activation": "22.7%"},
      {"smiles": "COc1ccc(OCc2cc(C(=O)N3CCCC3)no2)c2ccccc12", "activation": "43% (active)"},
      {"smiles": "Cc1cc(NC(=O)COc2ccccc2C#N)no1", "activation": "19%"},
      {"smiles": "CCOC(=O)[C@]12CCCC=C1N(CCC1=CCCCC1)C(=O)[C@H](CC(=O)N1CCSCC1)C2", "activation": "-2.19%"},
      {"smiles": "C=CC[C@]12C[C@@]3(O[C@H](c4ccc(C(F)(F)F)cc4)N=C3C[C@H](c3ccc(OC)cc3)[C@H]1C)N(C1CCN(Cc3ccccc3)CC1)C2=O", "activation": "-5.8%"},
      {"smiles": "COc1ccc(Nc2ccc3ccccc3c2)cc1", "activation": "50.4% (active)"},
      {"smiles": "Cc1cnc(NC(=O)c2ccc(Cl)nc2)s1", "activation": "29%"},
      {"smiles": "CC(C)Nc1ccc(-n2nc3ccccc3[n+]2[O-])cc1", "activation": "40.2% (active)"},
      {"smiles": "CCc1nc2c(OCc3ccc(Cl)cc3Cl)cccn2c1N(C)C(=O)C(C)C", "activation": "-1.94%"},
      {"smiles": "CCC(c1nnnn1-c1ccc2c(c1)OCCO2)N1CCN(c2ccc(C(F)(F)F)cn2)CC1", "note": "(stereo not drawn)", "activation": "0.0485%"},
      {"smiles": "c1c2c(cc3sc(N4CCCCC4)nc13)OCCO2", "activation": "1.11%"},
      {"smiles": "COC(=O)[C@@]12C[C@@H](CC(=O)NCCCCc3ccccc3)C(=O)N(Cc3ccccc3)C1=CCC(C)(C)C2", "activation": "-3.6%"},
      {"smiles": "O=C(CNC(=O)c1ccccc1F)c1ccc(Br)cc1", "activation": "39% (active)"},
      {"smiles": "CCCCCCCCN1C(=O)[C@@H](CC(=O)NCCCC)C[C@@]2(C(=O)OC)C1=C[C@H](C(C)(C)C)O[C@@H]2C", "activation": "-3%"},
      {"smiles": "CC1(C)OC(=O)C2=C(C[C@@H](C3CCCC3)O[C@@H]2c2ccc(Cl)cc2)O1", "activation": "-1.11%"},
      {"smiles": "CCOc1ccc(Cl)cc1-c1cc(C(=O)NCc2cccs2)[nH]n1", "activation": "-2.6%"},
      {"smiles": "CCNc1nc(-c2cc3ccccc3o2)cs1", "activation": "55.9% (active)"},
      {"smiles": "Cc1cccc(C)c1Cn1c(C)c(C(=O)NCc2cccc(Cl)c2)sc1=O", "activation": "-7.17%"}
    ]}
  ]
}
